Assay outcomes as filed in PubChem.
This is a sample that favours compounds with a hit; in the whole collection about 11% have one here.
HCV inhibitor: HCV inhibition. Huh7.5.1 HCVcc-Cre infection, luciferase reporter, 44 h. Potency, µM (top dose mostly 41.8 µM), for the others: at the highest dose activity change, negative = inhibition, actives largely listed as inhibitors. hit rate 3.4% among 340,000. AID 651820
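Seed cells (1,000/well) for 4 h; treat with compound and infect with HCVcc-Cre, moi about 0.5. Incubate 44 h, then detect luciferase activity.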
Pf growth 96h: inhibits malaria parasite growth, 96 h. P. falciparum luciferase reporter growth, 96 h. Potency, µM (series often up to 28.7 µM), for the others: top-dose activity change, negative = inhibition, actives largely listed as inhibitors. hit rate 6.9% among 320,000. AID 504834
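Erythrocytes infected with luciferase-expressing P. falciparum were dispensed at 2% hematocrit and 0.05% parasitemia (final), then incubated with compounds 96 hours at 37 C in 5% CO2. Luminescence after detection reagent addition reported growth.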
AmpC no deterg: blocks E. coli AmpC beta-lactamase in detergent-free assay; P00811; AmpC nitrocefin hydrolysis, absorbance 480 nm, 0.0001% Triton; Potency, µM (top dose mostly 57.1 µM), for inactives: at the top dose activity change, negative = inhibition, usual class: inhibitors; hit rate 0.52% among 330,000; AID 485341;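 also: plate controls were no compound for no effect and no enzyme for full effect; nearly all actives have a fitted effect of over 20% in size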
Target sequence (P00811 whole entry, looked up): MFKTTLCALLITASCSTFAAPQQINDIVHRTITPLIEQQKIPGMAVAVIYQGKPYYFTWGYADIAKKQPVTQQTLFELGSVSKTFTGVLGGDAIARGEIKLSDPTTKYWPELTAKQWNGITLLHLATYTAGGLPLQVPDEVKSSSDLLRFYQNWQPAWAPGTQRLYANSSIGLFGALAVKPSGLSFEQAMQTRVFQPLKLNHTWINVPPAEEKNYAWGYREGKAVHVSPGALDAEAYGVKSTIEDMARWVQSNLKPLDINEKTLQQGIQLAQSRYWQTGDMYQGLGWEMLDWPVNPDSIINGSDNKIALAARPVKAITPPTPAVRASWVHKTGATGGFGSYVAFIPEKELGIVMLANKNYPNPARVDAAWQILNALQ
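20 mM phosphate pH 7.0 + 0.01% (detergent screen) or 0.0001% Triton X-100; 5.3 nM AmpC reagent; cpd preinc 15 min RT; nitrocefin (800 uM stock) to start; A480 q20 s × 4 min; Activity was normalised to no-enzyme and no-compound control wells.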
AMA1 RON2 block: AMA1-RON2 (P. falciparum) interaction inhibition | AlphaScreen AMA1-biotinylated RON2 peptide binding | Potency, µM (titrated, usually from 58.2 µM), for inactives: at the top dose activity change, negative = inhibition, actives largely listed as inhibitors | hit rate 0.2% among 360,000 | AID 720542;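 also: 0% = vehicle wells and -100% = peptide control; nearly all actives have a fitted effect of over 45% in size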
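AMA1 (3D7) with his tag at 25 nM final met compounds first, then biotinylated RON2 peptide at 25 nM; detection used donor plus acceptor beads, 10 µg/mL apiece, read by AlphaScreen after 30 min at room temperature.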
AmpC inh detg: inhibitors of E. coli AmpC beta-lactamase with detergent; AmpC hydrolysis of nitrocefin, absorbance 480 nm, 0.01% Triton; hit rate 0.041% among 370,000; P00811; Potency, µM (highest dose often 114 µM), inactives show top-dose activity change, negative = inhibition, actives largely listed as inhibitors;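 also: 0% = no-compound wells and -100% = no-enzyme wells; nearly all actives have a fitted effect of over 25% in size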
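20 mM phosphate pH 7.0 + 0.01% (detergent screen) or 0.0001% Triton X-100; 5.3 nM AmpC reagent; cpd preinc 15 min RT; nitrocefin (800 uM stock) to start; A480 q20 s × 4 min; Activity was normalised to no-enzyme and no-compound control wells.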
Pf growth 48h: inhibits P. falciparum growth in the first generation, 48 h; P. falciparum luciferase growth in erythrocytes, 48 h; Potency, µM (titrated, usually from 28.7 µM), inactives show top-dose activity change, negative = inhibition, most hits filed as inhibitors; hit rate 5.9% among 310,000
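Parasite viability was followed by luminescence of a genomically integrated firefly luciferase. Cultures held 0.1% parasitemia at 2% hematocrit (final), incubated under 5% CO2 at 37 C.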
An asterisk follows results filed as active; ? = inconclusive; . = not tested or not shown; [ ] = another dose, or the depositor's remark. Calls follow the shape of the dose curve; as a rule, active = well fitted curve in the direction sought with a large enough effect; inconclusive = small, poorly fitted or top-dose-only effect, or another doubt; inactive = no such curve, though single readings can be large; an effect the other way counts as inactive or inconclusive. Unless noted, % is scaled to controls: 0 for no effect and ±100 for the full control effect; potency is read from the fitted curve at half-maximal effect.

SMILES	HCV inhibitor	Pf growth 96h	AmpC no deterg	AMA1 RON2 block	AmpC inh detg	Pf growth 48h
O=C(Nc1ccc(F)cc1F)c1cc2c(=O)n3ccccc3nc2s1	.	.	.	.	25%	.
CC(NC(=O)CN(c1cccc(C(F)(F)F)c1)S(C)(=O)=O)c1ccccc1 (stereo not drawn)	-13%	1.2µM*	20%	3%	-11%	?
CCCN(C(=O)c1cc(S(=O)(=O)N2CCc3ccccc32)cn1C)c1ccc(OCC)cc1	.	.	.	.	-8%	.
Cc1cc(OCC(=O)Nc2ccc(S(=O)(=O)N3CCN(C)CC3)cc2)ccc1Br	?	6.6µM*	194%	-16%	3%	12µM*
CCN(C(=O)CSc1cc(C)c2ccccc2n1)C1CCS(=O)(=O)C1 (stereo not drawn)	0%	?	30%	13%	3%	-6%
COc1ccccc1NC(=O)/C(=C\c1cccnc1)NC(=O)c1ccccc1	-3%	26%	-12%	12%	-8%	-12%
Cc1ccc(NC(=O)C2CCN(S(=O)(=O)c3ccc(N4CCCC4=O)cc3)CC2)cc1Cl	10µM*	5.9µM*	18%	3%	-3%	?
Cc1ccc(CNC(=O)CSc2nc(=O)[nH]c3c2CCCC3)cc1	.	.	.	.	-5%	.
COc1ccccc1CNC(=O)CN1C(=O)CSc2c1c(C)nn2-c1ccccc1	.	.	.	.	-6%	.
NC(=O)C1CCN(S(=O)(=O)c2cc3c(cc2Cl)NC(=O)CO3)CC1	.	.	.	.	-6%	.
CCCNC(=O)c1ccccc1NC(=O)c1ccc(CSc2ccccc2)cc1	?	?	-17%	1%	14%	13µM*
O=C(Nc1ccc(Cl)cc1)C(NS(=O)(=O)c1cccs1)c1ccccc1 (stereo not drawn)	.	.	.	.	0%	.
O=[N+]([O-])c1ccc(Cl)cc1CNc1ccc(F)c(F)c1	-8%	8.3µM*	-39%	-6%	?	3%
CC(C)NC(=S)N1CCCN(c2ncccc2[N+](=O)[O-])CC1	-1%	9.3µM*	-2%	0%	-1%	?
C#CCOCCOCCOCCNc1nc(N2CCN(C(=O)[C@H]([C@@H](C)CC)n3cc([C@@H](N)Cc4ccc(O)cc4)nn3)CC2)nc(N2CCN(C(=O)[C@H](Cc3ccc(O)cc3)n3cc([C@@H](N)CC(C)C)nn3)CC2)n1	10%	?	194%	-17%	6%	4.7µM*
CC1CCN(CCCNC(=O)CN2CCN(Cc3ccc(Cl)cc3)C2=O)CC1	3%[8.37 µM]	-6%	34%	-5%	?	14%
N=c1c(C(=O)NCc2ccc(F)cc2)cc2c(=O)n3ccccc3nc2n1Cc1cccnc1	?	5.9µM*	2%	-5%	?	.
CCCCCOc1ccc(N2C(=O)CC(N(O)c3ccccc3)C2=O)cc1 (stereo not drawn)	?	33%	20µM*	12%	?	21%
c1ccc(-n2ncc3c(NCc4cccs4)ncnc32)cc1	?	88%	-40%	0%	-10%	70%
Cc1cccc(C)c1OCC(O)CNS(=O)(=O)c1ccccc1C(=O)N1CCCCC1 (stereo not drawn)	?	12µM*	75%	12%	-7%	?
COc1ccc(/C=C\c2onc(C)c2S(=O)(=O)N2CCC(C(=O)Nc3ccccc3OC)CC2)cc1	.	.	.	.	2%	.
COc1cc(Cl)c(C)cc1Nc1nc2ccccc2nc1NS(=O)(=O)c1ccccc1	.	.	.	.	7%	.
C/C(Cc1ccccc1)=N\NC(=O)c1ccc(F)cc1	-8%	?	-22%	100%	-6%	15%
COc1cc(OC)cc(C(=O)N2CCN(C(=O)c3cccnc3)CC2)c1	7%	15µM*	-4%	-8%	5%	?
COc1cccc(NC(=O)C2CCCN(S(=O)(=O)c3cn(C(C)C)cn3)C2)c1 (stereo not drawn)	.	.	.	.	11%	.
SMILES	HCV inhibitor	Pf growth 96h	AmpC no deterg	AMA1 RON2 block	AmpC inh detg	Pf growth 48h
CCC1CCCCN1CCCNC(=O)C1CCN(Cc2nc(-c3ccc(Cl)cc3)oc2C)CC1 (stereo not drawn)	1.4µM*	-11%	82%	0%	3%	5.2µM*
CCN(CC)CCCNC(=O)c1ccc2c(c1)NC(=O)C(CS(=O)(=O)Cc1cccc(Br)c1)N2 (stereo not drawn)	.	.	.	.	-1%	.
COc1ccc(CCNC(=O)Cn2nc(C)n3c(cc4cc(F)ccc43)c2=O)cc1OC	.	.	.	.	12%	.
Cc1ccc(S(=O)(=O)N2CCN(Cc3cc(C(C)(C)C)ccc3O)CC2)cc1	?	?	-39%	-12%	5%	12µM*
CCCCN(C(=O)c1ccc(S(=O)(=O)N(C)C)cc1)c1nc2ccccc2s1	29%	1.9µM*	-23%	3%	-6%	?
O=C(Nc1ccc2snnc2c1)Nc1cccc2ccccc12	10µM*	.	-27%	-2%	2%	?
CCOc1ccc(-n2c(=O)c3c(C)c(C)sc3n(CC(=O)NCCc3ccccc3)c2=O)cc1	.	.	.	.	18%	.
Cn1c(=O)oc2cc(S(=O)(=O)N3CCCC(C(=O)NCCc4ccc(Cl)cc4)C3)ccc21 (stereo not drawn)	.	.	.	.	5%	.
CC1CCc2[nH]c3ccc(C(=O)N(C)CC(=O)Nc4ccc(F)cc4)cc3c2C1 (stereo not drawn)	?	24%	1%	-18%	11%	1%
CCN(CC)c1nc2cc(OC)ccc2cc1C#N	?	?	0%	32%	?	?
COc1cc(/C=C/C(=O)OCc2csc(CC(=O)Nc3ccc(C)cc3)n2)ccc1OCC#N	?	13µM*	-15%	6%	-20%	?
CC(C)C12CN3CC(C(C)C)(CN(C1)C3c1ccc([N+](=O)[O-])o1)C2=O (stereo not drawn)	8%	28%	-10%	-4%	0%	2.1µM*
Cc1ccc(Cl)cc1NC(=O)C1CCN(c2nc3ccccc3n3cccc23)CC1	.	.	.	.	4%	.
NS(=O)(=O)c1ccc(CCNC(=O)CCCCCn2c(=S)[nH]c3ccc(Br)cc3c2=O)cc1	?	29%	18µM*	76%	?	?
CSc1ccc(-c2nc3cccc(C)n3c2Nc2ccc(Cl)cc2)cc1	.	.	.	.	14%	.
Cc1cc2oc(C(=O)Nc3ccc(S(=O)(=O)N4CCCCCC4)cc3)cc(=O)c2cc1C	.	.	.	.	6%	.
COCCN(C(=O)COC(=O)c1ccccc1Nc1ccccc1)c1c(N)n(Cc2ccccc2)c(=O)[nH]c1=O	?	9.3µM*	?	-8%	-12%	?
Cc1ccc(C)c2c3c([nH]c12)-c1nonc1CC3	10µM*	-25%	-31%	1%	-19%	.
